# Among all 63,000 compounds or so, about 1,100 (1.7%) were called active. What follows is part of a selection rich in actives, with near analogues and random picks from the rest. Measured potencies and affinities stand elsewhere. Unmarked numbers belong to inactive results. No stated cut-off is given here; in the data, active means cytotoxicity above about 50%; inactive means the rest.
# Test: cytotoxicity in HPDE-C7 cells, cell-based, fluorescence, HTS (AID 430);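 further: cells exposed to compound for 48 hours before viability readout; 0% = vehicle and 100% = reference cytotoxic drug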
# Settings: HPDE-C7 pancreatic duct cells viability, at 10 µM, hits give high values
row,SMILES,cytotoxicity
1,O=C(Nc1cccnc1)c1ccc(Cl)c(S(=O)(=O)N2CCCCCC2)c1,12.4%
2,Cc1ccc(C)c(S(=O)(=O)C(C#N)c2nc3ccccc3nc2N2CC(C)OC(C)C2)c1 (centres undefined),48.7%
3,Cc1cc(C)n(S(=O)(=O)Cc2ccccc2)n1,-8.3%
4,Cc1cccc(-c2nc(CS(=O)CC(=O)NCCCSC3CCCCC3)c(C)o2)c1 (centres undefined),56.1% (active)
5,CCn1ncc(C2=NOC(C(=O)NCc3ccc(OC)cc3)C2)c1C (centres undefined),21.2%
6,CCN(CC)c1ccc(C(=O)Nc2cccc(F)c2)cc1,34%
7,CC(C)c1nnc(NC(=O)CCC(=O)Nc2ccc(F)cc2)s1,6.6%
8,Cc1ccc2c(c1)-c1ccccc1S(=O)(=O)N2,10.1%
9,CCOC(=O)C(C)Sc1nnc(Cn2c(=O)sc3ccccc32)n1-c1ccccc1 (centres undefined),18.4%
10,O=C(O)C1CC(=O)N(c2ccc(F)cc2)C1 (centres undefined),-16.5%
11,Nc1nnnn1/N=C/c1cccc(Oc2ccccc2)c1,-9.6%
12,CC1(C)CC(=O)C2=C(C1)N(c1cccc(O)c1)C1=C(C2)C(=O)CC(C)(C)C1,59.8% (active)
13,Cc1ccccc1-n1nc2c(c1NC(=O)COc1ccc(Cl)cc1)CS(=O)C2 (centres undefined),10%
14,COc1cccc(C(=O)Nc2nnc(-c3cccs3)o2)c1,22%
15,CN(C)CCCNC(=O)Cc1ccc(Br)cc1,-3.8%
16,C(=C\c1ccccc1)/CSc1nnc(-c2cnccn2)n1Cc1ccco1,-10.9%
17,c1nc(NCCN2CCOCC2)c2sc3nc(N4CCOCC4)c4c(c3c2n1)CCC4,16.6%
18,C=CCSC1=C(C#N)C(c2ccccc2Cl)CC(=O)N1 (centres undefined),-33.8%
19,Cc1ccc(-n2ncc3c(NCc4ccco4)ncnc32)c(C)c1,-6.7%
20,COC(=O)CS(=O)(=O)c1nnc([C@H](Cc2ccccc2)NC(=O)OC(C)(C)C)o1,-7.1%
21,COc1cccc(-c2nnc3sc(-c4ccco4)nn23)c1,58% (active)
22,CCOc1ccccc1NC(=O)Cn1nnc(C(=O)Nc2ccc(C)cc2)c1N,-0.5%
23,Cc1cc(C)c2cc3c(ccn3C3OC[C@H](O)[C@H](O)[C@H]3O)cc2n1 (some centres undefined),-2.7%
24,O=S(=O)(NCCOc1ccc(F)cc1)c1ccc2c(c1)OCCO2,-5.3%
25,O=C(NCc1ccccn1)c1ccc(=O)oc1,0.8%

row,SMILES,cytotoxicity
1,Nc1c(S(=O)(=O)c2cccs2)c2nc3ccccc3nc2n1/N=C/c1cccc(O)c1,64.6% (active)
2,COC(=O)c1[nH]c2c(c1C)C(=O)CC(c1ccc(C)cc1)C2 (centres undefined),1.7%
3,CCc1nnc(NC(=O)c2c(O)c3cccc4c3n(c2=O)CC4)s1,34.5%
4,CC(C)(C)c1ccc(Cn2nnc3c(=O)[nH]c(C4CCN(C(=O)Cc5cccs5)CC4)nc32)cc1,0.2%
5,O=C1NCCCC2c3c(cc(Br)c(O)c3Br)OC12N1CCOCC1 (centres undefined),-5.7%
6,CCOC(=O)c1c(C)oc2c1c(C=NCc1ccccn1)c(O)c1ccccc12,91% (active)
7,COc1ccc(C2C3=C(Nc4ncnn42)c2ccccc2CCC3)cc1 (centres undefined),-20.3%
8,CC(=O)c1ccc(NC(=O)C2CCC(C)NC2=O)cc1 (centres undefined),-4.9%
9,COc1ccc(-c2cc(C(F)(F)F)nc(NC3CCCC3)n2)cc1OC,24.7%
10,O=C(Nc1ccc(N2CCOCC2)c(Cl)c1)c1cccc(F)c1,16.4%
11,COc1ccc(-n2nnnc2SCC(=O)c2ccc(O)c(O)c2)cc1,17.9%
12,Cc1ccc(Nc2cc(C)nc3nc(C)nn23)c(C)c1,-12.6%
13,CN(Cc1ccccc1)C(=O)CCS(=O)(=O)c1ccc2c(c1)n(C)c(=O)c(=O)n2C,-7%
14,Cc1ccc(C(=O)c2coc3ccc(O)c(CN4CCN(C)CC4)c23)cc1,-5.9%
15,Cc1nc2ccccc2c2oc(C(=O)NCc3ccccn3)cc12,4.5%
16,Cc1nc(C)c(-c2csc(NCc3ccco3)n2)s1,-21.6%
17,Cc1[nH]c2ccc(-c3nnc(SCC(=O)N4CCCc5ccccc54)o3)cc2c1C,-10.5%
18,COc1ccc(N(C(=O)CNC(=O)c2ccco2)C(C(=O)NC2CCCCC2)c2ccco2)cc1 (centres undefined),-2.6%
19,O=C(CSc1nnc(C2COc3ccccc3O2)o1)N1CCCc2ccccc21 (centres undefined),-5.7%
20,COc1nc(NC23CC4CC(CC(C4)C2)C3)nc(OC)n1,-8%
21,CCSC1=C(C#N)C(c2ccccc2OC)CC(=O)N1 (centres undefined),-4.8%
22,CCCOC(=O)Nc1nc2ccccc2o1,-8.2%
23,CCN(CC)S(=O)(=O)c1cccc(-c2nnc(SCC#N)n2Cc2ccccc2)c1,3.5%
24,COc1ccc(OC)c(S(=O)(=O)N(C)CC(=O)Nc2ccc3c(c2)OCCO3)c1,-1.4%
25,CCOC(=O)Cc1csc(NC(=O)c2cccc(N3C(=O)CCC3=O)c2)n1,-14.9%

row,SMILES,cytotoxicity
1,Cc1ccc(SC/C(O)=C(\C#N)c2nc3ccccc3s2)cc1,79.2% (active)
2,COc1cc(C2CC(=O)c3c([nH]c(C(=O)OCCOC(C)C)c3C)C2)cc(OC)c1OC (centres undefined),2.4%
3,COc1ccc(-c2[nH]ncc2-c2ccc(Cl)cc2)c(O)c1,41.2%
4,CCOc1ccc(-c2cc(C(=O)N3CCN(c4ccccn4)CC3)c3ccccc3n2)cc1,56.9% (active)
5,COc1ccc(CNc2nc3nc(C)cc(C)n3n2)cc1OC,2.5%
6,Cc1cc(N2C(=O)C(=O)/C(=C(/O)c3ccc(F)cc3)C2c2ccc(F)cc2)no1 (centres undefined),23.3%
7,CCn1c(CNC(=O)C(C)(C)C)nc2ccccc21,-1.1%
8,CCC(Sc1nc2cc3c(cc2c(=O)n1Cc1ccco1)OCO3)C(=O)Nc1ccccc1OC (centres undefined),-11.3%
9,CCC1CCCCN1C(=O)CSc1nnc(-c2ccc(Cl)cc2)o1 (centres undefined),1.2%
10,CSC1=NCCN1C(=O)c1cccs1,2%
11,CC(C)CC(OC(=O)c1ccco1)C(=O)NC1CCCCC1 (centres undefined),-5.1%
12,Cc1c(Cl)cccc1NC(=O)Cn1cccc1,3.2%
13,c1ccc2c(SCc3cn4cccnc4n3)ncnc2c1,13.3%
14,c1ccc(CCc2nc(-c3cccnc3)no2)cc1,-9.2%
15,COc1ccc(C2c3c(-c4cc(Cl)c(C)cc4O)n[nH]c3C(=O)N2Cc2cccnc2)cc1OC (centres undefined),26.6%
16,O=C(Nc1ccc(N2CCOCC2)cc1)c1cnsn1,-19.9%
17,CC1(C)OC(=O)C(=CNc2cccc(C(=O)O)c2)C(=O)O1,-20.6%
18,COc1ccc(N(C)S(=O)(=O)c2cccc3cccnc23)c(OC)c1,51.4% (active)
19,CCN(CC)c1ccc2c(c1)C(=O)N(C)C2=O,11.6%
20,O=C(COc1ccc(Cl)cc1Cl)NCCCn1ccnc1,-3.9%
21,O=S(=O)(c1ccc(OCC(O)CNCc2ccco2)c(Cl)c1)N1CCOCC1 (centres undefined),-9.8%
22,Cc1csc(NC(=O)c2ccco2)n1,-14.7%
23,Cc1nnc2sc(-c3cccc(NC(=O)c4ccc(-c5cccc(Cl)c5)o4)c3)nn12,0.6%
24,CCc1nnc(NC(=O)C2CCN(c3nccc(C)n3)CC2)s1,-2.7%
25,COc1ccc(CC(=O)NCc2ccccc2Cl)cc1S(=O)(=O)N1CCOCC1,1.1%

row,SMILES,cytotoxicity
1,Cc1ccc(NC(=O)CSC2=C(C#N)C(c3ccco3)C3=C(CC(C)(C)CC3=O)N2)cc1 (centres undefined),57.2% (active)
2,COc1nc(Nc2nc3ccccc3c(=O)[nH]2)nc2ccc(C)cc12,86.7% (active)
3,CC1=C(C(=O)OCc2ccccc2)C(c2ccc(C)o2)C2=C(CCCC2=O)N1 (centres undefined),54.4% (active)
4,CC(=O)c1ncnn1CC(=O)c1ccc(Cl)cc1Cl,13.6%
5,COCCNC(=O)C(c1ccccc1C)N(CCOC)C(=O)Cn1nnc2ccccc21 (centres undefined),4.3%
6,CC(C)(C)NC(=O)CSc1nsc(SCC(=O)NC(C)(C)C)c1C#N,1.2%
7,CCc1nnc(NC(=O)CSc2nc3c(cc2C#N)CCC3)s1,30.8%
8,CC(OC1=CC(=O)CCC1)C(=O)c1ccccc1 (centres undefined),-4.7%
9,COC(=O)c1[nH]c2ccccc2c1NC(=O)CN1CCN(c2cccc(Cl)c2)CC1,0.5%
10,CC1Cc2ccccc2N1C(=O)c1ccc2c(c1)nnn2C (centres undefined),-5.8%
11,O=C1C(=C2CCCCC2)SC(=S)N1Cc1ccco1,60.9% (active)
12,CC(C)=CC(=O)Nc1ccccc1Br,-7.7%
13,N#CCCn1c(-c2nonc2NC(=O)c2ccccc2Cl)nc2ccccc21,41.9%
14,Cc1ccc(C(C(=O)NC2CCCCC2)N(Cc2cccnc2)C(=O)C2COc3ccccc3O2)o1 (centres undefined),-11.7%
15,O=C(Nc1scc(-c2ccc(F)cc2)c1C(=O)O)c1ccco1,-6.9%
16,C=CCOC(=O)C1=C(C)NC(SCC(=O)N(CC)CC)=C(C#N)C1c1ccco1 (centres undefined),12.7%
17,O=C(c1ccc(CS(=O)(=O)Cc2ccc(Cl)cc2)o1)N1CCCC1,7.7%
18,CCn1ncc(C2=NOC(C(=O)Nc3c(C)nn(Cc4ccc(F)cc4)c3C)C2)c1C (centres undefined),25.1%
19,c1ccc(-c2nc(N3CCN(c4ccccc4)CC3)nc(-n3ccnc3)n2)cc1,43%
20,Cc1ccc(C(=O)CSC2=C(C#N)C(c3ccco3)C3=C(CC(C)(C)CC3=O)N2)cc1 (centres undefined),7.1%
21,O=C(Cn1cnc2c(nnn2Cc2ccccc2F)c1=O)OCc1ccccc1,-18.4%
22,Cc1ccc(CNC(=O)c2cn(C3CCCCC3)c(=O)c3c2c2ccccc2n3C)o1,-4%
23,Cc1cccc(-c2nnn(CC/C(N)=N/O)n2)c1,2.8%
24,COc1cccc(-c2cc(C(=O)Nc3c(C)nn(Cc4ccccc4C)c3C)no2)c1,-3.2%

# From PubChem BioAssay AID430 (Sanford-Burnham Center for Chemical Genomics, 2006)
